# Assay outcomes from PubChem.
# KLF5 inh: KLF5 expression inhibitors, primary screen, DLD-1 cells, luminescence | inhibition, % at 5 µM | DLD-1 KLF5 promoter-luciferase reporter | 290,000 compounds, 0.23% hits;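 active = inhibition above a per-plate limit of that plate's mean compound inhibition plus 3 SD, cut at about 60% in these data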;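 also: 0% = DMSO wells and 100% = LY294002 at 200 µM; higher means less KLF5 promoter-driven luciferase light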
# APP transl inh: inhibitors of APP translation via 5'UTR reporter, primary screen, APP 5'UTR luciferase, SH-SY5Y cells; 190,000 compounds, 0.82% hits; AID 1285, 2008; SH-SY5Y APP 5'UTR-luciferase reporter, luminescence; inhibition, % at 2 µM;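 active = inhibition above a set limit, derived from the sample mean plus 3 SD, cut at about 45% in these data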
# IEC-6 tox-1: cytotoxicity in IEC-6 intestinal epithelial cells, primary screen, cytotoxicity control for KLF5 inhibitor project, cell-based, luminescence | 290,000 compounds, 0.78% hits | inhibition, % at 5 µM | IEC-6 cytotoxicity, luminescence viability;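 also: 0% = plate median of test compound wells and 100% = cytotoxic reference compound wells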
# Ba/F3 V617F tox: reduced viability of JAK2V617F-dependent Ba/F3 cells, primary screen, JAK2V617F inhibitor project, cell-based, Ba/F3 EpoR-JAK2V617F, luminescence; ATP luminescence; inhibition, % at 5.6 µM; 220,000 compounds, 1.1% hits; AID 1446, 2008;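 active = inhibition above the campaign mean plus 3 SD over all tested compounds, cut at about 24% in these data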;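 also: cytokine-independent growth of Ba/F3 cells driven by EpoR plus mutant JAK2; 0% = DMSO-treated cells and 100% = JAK inhibitor I control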
# BaF3 parental: parental Ba/F3 cell viability inhibition, counter-screen for JAK2V617F inhibitor project, murine pro-B, CellTiter-Glo luminescence; CellTiter-Glo ATP luminescence; 220,000 compounds, 1.1% hits; inhibition, % at 5.6 µM;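 active = inhibition above a per-campaign cutoff, the mean inhibition of all tested compounds plus 3 SD, cut at about 27% in these data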;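 also: 0% = DMSO wells and 100% = JAK Inhibitor I control wells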
# BaF3 tox 2: parental Ba/F3 cell viability inhibition, counter-screen for JAK2V617F inhibitor project, murine pro-B, CellTiter-Glo luminescence; shares compounds with Ba/F3 V617F tox; cells kept alive by added IL-3; inhibition, % at 5.6 µM; 580 compounds, 31% hits; AID 1520, 2009;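 active = cell growth inhibition above the hit limit set in the earlier mutant JAK2 cell screen, cut at about 27% in these data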;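 also: plate controls were DMSO-treated cells for no effect and JAK Inhibitor I control wells for full effect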
# JAK2V617F confrm: viability loss in Ba/F3 EpoR-JAK2V617F cells, confirmation, JAK2V617F inhibitor project, cell-based, luminescence, triplicate | shares compounds with Ba/F3 V617F tox | CellTiter-Glo luminescence | inhibition, % at 5.6 µM | 580 compounds, 66% hits | AID 1521, 2009;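 active = mean inhibition above the hit cutoff derived in the earlier primary screen, cut at about 25% in these data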;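 also: 0% = DMSO-treated cells and 100% = JAK inhibitor I control wells; higher means lower luminescence from reduced cell ATP and viability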
# KLF5 inh confirm: KLF5 expression inhibitors, confirmation, DLD-1 cells, luminescence; 610 compounds, 79% hits; DLD-1 KLF5 promoter firefly luciferase reporter; inhibition, % at 4 µM; AID 1834, 2009; shares compounds with KLF5 inh;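 active = inhibition above a set limit taken from the earlier primary screen, cut at about 63% in these data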;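 also: 0% = DMSO wells and 100% = LY294002 at 200 µM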
# IEC-6 tox-2: cytotoxicity in rat IEC-6 cells, cytotoxicity control for KLF5 inhibitor project, cell-based, luminescence, triplicate; shares compounds with KLF5 inh; 610 compounds, 56% hits; IEC-6 rat intestinal cells, viability luminescence; AID 1905, 2009; inhibition, % at 4 µM; in the data active = inhibition above about 23%;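 also: cells exposed to compounds for 48 hours before viability read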
# IEC-6 cytotox cf: cytotoxic compounds in IEC-6 epithelial cells, confirmation, cytotoxicity control, cell-based, luminescence. shares compounds with IEC-6 tox-1. IEC-6 rat intestinal epithelial viability. inhibition, % at 5 µM. 1,900 compounds, 63% hits;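 also: 0% = vehicle and 100% = reference cytotoxic drug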
# Active calls of the source: *; nt = not tested or not shown. Sampled rows, rich in hits. Any-hit rate of the full collection: about 1.9%. Rule as the data show it, unless noted: active = inhibition above about 22%; inactive = the rest.
SMILES,KLF5 inh,APP transl inh,IEC-6 tox-1,Ba/F3 V617F tox,BaF3 parental,KLF5 inh confirm,IEC-6 tox-2,others
COc1ccc(OC)c(Nc2cc(C)nc3nc(C)nn23)c1,91.7*,-1.2,4.1,-2.1,6.8,81.2*,-0.2,
NC(=O)c1oc2ccccc2c1NC(=O)c1ccc(F)cc1,11.5,3.6,4.8,-4.6,-0.3,nt,nt,
Nc1ccccc1NC1=CC(=O)CC(c2ccccc2)C1 (centres undefined),14.1,-21.6,30.7*,23.4*,21.6,nt,nt,BaF3 tox 2=-1.7;JAK2V617F confrm=-3.7;IEC-6 cytotox cf=1.7
CC(=O)Nc1nc(NCc2ccccc2Cl)n(-c2ccccc2)n1,-15.9,nt,-6.3,nt,nt,nt,nt,
COc1ccc(-c2cc(C(=O)N/N=C/c3ccc(OC)c(COCC(F)(F)C(F)F)c3)c3ccccc3n2)c(OC)c1,-19.1,4.4,3.7,48.8*,4.4,nt,nt,BaF3 tox 2=-2.2;JAK2V617F confrm=6.5
O=C(CSc1nc(O)cc(=O)[nH]1)Nc1ccc2c(c1)CCC2,-27.2,-2.2,-5.3,-2.2,1.9,nt,nt,
O=C(O)/C=C/c1ccc(S(=O)(=O)Nc2ccc(OCc3ccccc3)cc2)cc1,-34.5,nt,-2.2,-0.8,-13.7,nt,nt,
Cc1cccnc1Sc1c([N+](=O)[O-])ncn1C,-37.4,-2.0,-2.3,-0.9,3.7,nt,nt,
CC(C)(C)c1ccc(-c2noc(CCC(=O)Nc3cccnc3)n2)cc1,77.5*,nt,-2.0,nt,nt,87.1*,11.6,
COc1ccc(-n2c(SCC(=O)Nc3ccc(C)cc3)nc(O)c(Cc3ccccc3)c2=O)cc1,-18.9,nt,-3.7,nt,nt,nt,nt,
Oc1ccc(/C=N/Nc2nc(N3CCCC3)nc(N3CCCC3)n2)cc1O,-11.4,-7.2,1.3,45.9*,4.7,nt,nt,BaF3 tox 2=70.8*;JAK2V617F confrm=98.0*
C/C(=N\S(=O)(=O)c1ccc(C)cc1)N1CCN(S(=O)(=O)c2ccccc2)C1,-22.3,-7.5,-0.1,-0.5,-0.5,nt,nt,
Cc1ccc(N(C(=O)CCl)C(C(=O)NC2CCCCC2)c2cccnc2)cc1C (centres undefined),-10.7,30.4,79.8*,85.9*,-2.9,nt,nt,BaF3 tox 2=76.6*;JAK2V617F confrm=100.0*;IEC-6 cytotox cf=63.1*
COc1ccc(-c2csc(NC3OC(=O)c4c3ccc(OC)c4OC)n2)cc1OC (centres undefined),-16.3,nt,6.7,27.2*,2.7,nt,nt,BaF3 tox 2=12.8;JAK2V617F confrm=31.2*
CCC(=O)Nc1ccc(NC(=S)NC(=O)Cc2ccccc2)cc1,-52.0,-17.0,4.1,-2.7,6.9,nt,nt,
CCN(CC)c1ccc2c(cc1=O)[C@@H](NC)CCc1cc(OC)c(OC)c(OC)c1-2,70.1*,nt,85.0*,nt,nt,91.5*,80.7*,IEC-6 cytotox cf=75.9*
N=c1c2c(-c3ccccc3)c(-c3ccccc3)n(Cc3ccco3)c2ncn1Cc1ccccc1,-3.0,-3.3,2.6,0.1,0.8,nt,nt,
Oc1ccc(-c2csc(Nc3ncccn3)n2)cc1O,-162.3,30.6,2.2,37.0*,8.2,nt,nt,BaF3 tox 2=28.0*;JAK2V617F confrm=91.1*
Cc1ccc(C23CC4CC(CC(CC(=O)N5CCOCC5)(C4)C2)C3)cc1,1.4,10.6,-2.2,96.8*,5.3,nt,nt,BaF3 tox 2=2.7;JAK2V617F confrm=15.8
CCCSc1ccc2nc(NC(=O)OC)[nH]c2c1,76.3*,92.2*,80.3*,78.0*,75.8*,47.8,60.9*,IEC-6 cytotox cf=55.7*
Cc1cccc(N(C)S(=O)(=O)c2ccc(-c3cc(C)no3)s2)c1,74.5*,nt,77.5*,nt,nt,74.3*,55.1*,IEC-6 cytotox cf=53.4*
O=C(CSc1nnc(-c2ccccn2)n1Cc1ccco1)c1ccc(Cl)cc1,-22.4,-2.6,-0.4,-0.8,3.8,nt,nt,
Cc1cccc(OCC(=O)Nc2ccc3c4c(cccc24)CC3)c1C,-0.1,-6.7,-11.0,-0.8,3.7,nt,nt,
O=C(Oc1cccc2c(O)cccc12)c1ccccc1,11.8,-11.0,-10.5,23.9*,12.4,nt,nt,BaF3 tox 2=12.2;JAK2V617F confrm=67.4*
O=S(=O)(Nc1cccc(C(F)(F)F)c1)c1cnc[nH]1,-2.5,-7.8,2.9,-3.1,5.0,nt,nt,
SMILES,KLF5 inh,APP transl inh,IEC-6 tox-1,Ba/F3 V617F tox,BaF3 parental,KLF5 inh confirm,IEC-6 tox-2,others
CCCc1nnc(NC(=O)c2nc(S(=O)(=O)Cc3ccc(C)cc3)ncc2Cl)s1,-6.8,nt,7.5,nt,nt,nt,nt,
O=C(Nc1ccc(N2CCN(C(=O)c3cccs3)CC2)cc1)c1cccc(F)c1,-0.7,nt,4.9,nt,nt,nt,nt,
COc1ccc(C(=O)NCC2CCCO2)cc1 (centres undefined),-26.4,-8.3,-0.1,-0.3,5.3,nt,nt,
CCOCCCNC(=O)/C(C#N)=C/c1cc(Br)c(O)c(Br)c1,39.5,nt,23.5*,64.4*,10.1,nt,nt,BaF3 tox 2=13.9;JAK2V617F confrm=55.0*;IEC-6 cytotox cf=10.5
CCCS(=O)(=O)c1nnnn1-c1cccc(OC)c1,5.5,61.8*,32.9*,38.7*,4.7,nt,nt,BaF3 tox 2=76.2*;JAK2V617F confrm=99.3*;IEC-6 cytotox cf=47.8*
O=C(NNC(=O)c1ccc([N+](=O)[O-])o1)c1ccccc1,-6.6,-11.6,1.8,-1.9,-3.8,nt,nt,
CC(=O)Nc1ccc(C(=O)NN2C(=O)c3ccccc3C2=O)cc1,-8.3,0.5,-1.6,0.3,0.2,nt,nt,
CC(=O)c1cccc(NC(=O)C2C3CCC(C3)C2C(=O)O)c1 (centres undefined),-22.3,nt,-6.9,nt,nt,nt,nt,
O=C(CNC(=O)c1ccco1)N=Nc1c(O)n(CCc2ccccc2)c2ccccc12,71.1*,nt,85.2*,73.9*,67.8*,83.1*,71.5*,IEC-6 cytotox cf=67.4*
CCCCCN1C=CC(=C2C(=O)c3ccccc3C2=O)C=C1,95.1*,54.3*,18.8,24.2*,24.2,96.8*,11.6,BaF3 tox 2=34.4*;JAK2V617F confrm=44.8*
Cn1nc(-c2ccc(Cl)cc2)nc2c(=O)n(C)c(=O)nc1-2,90.5*,-13.2,97.5*,94.9*,85.4*,113.3*,63.2*,IEC-6 cytotox cf=77.5*
O=C(Nc1ccccc1)N1CCC(=S)Nc2ccccc21,2.2,-5.1,-3.4,3.8,6.9,nt,nt,
COc1ccc2c(c1)sc1nc(-c3ccccc3)cn12,71.8*,86.5*,75.7*,69.9*,68.8*,102.9*,70.5*,IEC-6 cytotox cf=55.0*
CSCc1cc(N(C)C)nc(SCc2ccc(Cl)c(Cl)c2)n1,26.5,-8.2,-2.2,41.5*,1.2,nt,nt,BaF3 tox 2=-3.5;JAK2V617F confrm=0.7
O=C(CSc1ccc2ccccc2c1)NCCCN1CCCC1=O,-29.9,-10.6,3.1,1.5,3.2,nt,nt,
CN(C)S(=O)(=O)c1cccc(NC(=S)N/N=C/c2cc(Br)ccc2O)c1,64.3*,nt,-2.2,59.1*,26.3,76.9*,22.8*,BaF3 tox 2=95.5*;JAK2V617F confrm=84.5*
CCN(C(=O)CC(C)C)c1nnc(Cn2nnc3ccccc32)s1,-17.5,4.1,-3.6,-3.2,11.3,nt,nt,
